Many of the other results were omitted from the sample, so hits are more common in it than they were.
Cycloheximide cs: counter-screen for Shiga toxin inhibitors: cycloheximide protein synthesis inhibition. cell reporter, cycloheximide protein synthesis inhibition counterscreen. 12% of 300,000 active. max response, %; in the data active = max response mostly above about 13%, no sharp cut-off; inactive = mostly below about 14%; note: read at 38.3 µM for the half of the compounds with a filed dose; 0% is about no effect
Shiga toxin inh: blocks Shiga toxin action in Vero cells; Vero cells, Shiga toxin protein synthesis inhibition reporter; inhibition, % at 38.7 µM; 9.2% of 290,000 active; in the data active = inhibition mostly above about 28%, no sharp cut-off; inactive = mostly below about 43%; note: 0% is about no effect
Tb PYK inh: blocks Trypanosoma brucei pyruvate kinase; Q57TT1; TbPYK enzyme, Kinase-Glo Plus ATP luminescence, 45 min; Potency, µM (series often up to 76.8 µM), for inactives: top-dose activity, negative = inhibition, usual class: inhibitors; 0.12% of 410,000 active; note: potency is the fitted concentration of half-maximal effect; % is set by controls: 0 for no effect and ±100 for the full control effect; nearly all actives have a fitted effect of over 50% in size
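T. brucei PYK with substrate was exposed to pin-transferred compounds across a concentration series, then started with 130 uM ADP (final). After 45 min at room temperature, Kinase-Glo Plus luminescence was read, normalized and curve-fitted.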
RE007 growth inh: less growth of the S. pombe RE007 Vpr strain | S. pombe RE007 Vpr strain, BacTiter-Glo ATP luminescence, 24 h | Potency, µM (series often up to 92.2 µM), for the others: at the highest dose activity change, negative = less growth, actives largely listed as inhibitors | 0.21% of 360,000 active | AID 651644; active = well fitted falling curve with a large enough effect; inconclusive = small, poorly fitted or top-dose-only effect; inactive = no such curve, though single readings can be large or run the other way; note: potency is the fitted concentration of half-maximal effect; % is set by controls: 0 for no effect and ±100 for the full control effect; nearly all actives have a fitted effect of over 50% in size
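Fission yeast RE007 carrying one integrated HIV-1 vpr copy, seeded at OD 0.01 in PMG+AL medium with 23 nL pinned compound. Grown 24 h at 30 degrees; viability read by BacTiter-Glo luminescence after 5 min.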
LmPK inh: LmPK (Leishmania mexicana) enzyme inhibition; Q27686; purified LmPK, Kinase-Glo ATP luminescence, 1 h; Potency, µM (highest dose often 57.5 µM), for the others: top-dose activity change, negative = inhibition, usual class: inhibitors; 0.37% of 290,000 active; note: potency is the fitted concentration of half-maximal effect; % is set by controls: 0 for no effect and ±100 for the full control effect
Target sequence (Q27686 whole entry, looked up): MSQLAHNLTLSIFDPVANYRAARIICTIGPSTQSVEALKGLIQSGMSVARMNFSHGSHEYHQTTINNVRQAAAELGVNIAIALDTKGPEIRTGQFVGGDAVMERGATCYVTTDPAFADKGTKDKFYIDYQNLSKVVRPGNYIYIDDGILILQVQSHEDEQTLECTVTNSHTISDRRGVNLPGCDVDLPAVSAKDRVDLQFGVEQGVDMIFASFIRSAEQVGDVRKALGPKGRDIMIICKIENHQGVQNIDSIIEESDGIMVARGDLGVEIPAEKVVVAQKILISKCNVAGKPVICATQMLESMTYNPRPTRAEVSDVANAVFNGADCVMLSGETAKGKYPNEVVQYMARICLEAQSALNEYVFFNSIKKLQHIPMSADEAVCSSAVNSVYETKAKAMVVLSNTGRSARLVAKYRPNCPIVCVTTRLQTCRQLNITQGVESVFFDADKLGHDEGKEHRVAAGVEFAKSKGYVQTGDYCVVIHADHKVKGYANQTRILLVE
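Screened at intermediate enzyme activity to detect both inhibitors and activators: LmPK at 0.1 nM, with a 0.5 nM enzyme column as activation reference. PEP 0.5 mM, ADP 0.1 mM; ATP detected by luminescence after 1 h.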
FBPA Giardia inh: inhibitors of Giardia lamblia fructose-1,6-bisphosphate aldolase | AID 2451 | 0.71% of 290,000 active | purified Giardia FBPA | Potency, µM (series often up to 59.6 µM), without a hit: at the top dose activity, negative = inhibition, usual class: inhibitors | A8B2U2; note: potency is the fitted concentration of half-maximal effect; % is set by controls: 0 for no effect and ±100 for the full control effect; nearly all actives have a fitted effect of over 55% in size
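Giardia FBPA (40 nM reagent) was preincubated 10 min at RT with compound (up to 57.5 uM final), then substrate plus GAPDH/TPI/NAD/arsenate coupling system with diaphorase/resazurin was added; resorufin fluorescence (525/598 nm) was read after 20 min.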
* = called active by the depositor; ? = inconclusive; . = not tested or not shown; + = active, no number; [ ] = another dose, or the depositor's remark. Unless noted, calls come from the whole dose curve; as a rule, active = well fitted curve in the direction sought with a large enough effect; inconclusive = small, poorly fitted or top-dose-only effect, or another doubt; inactive = no such curve, though single readings can be large; an effect the other way counts as inactive or inconclusive.

SMILES | Cycloheximide cs | Shiga toxin inh | Tb PYK inh | RE007 growth inh | LmPK inh | FBPA Giardia inh
Cc1ccc(C(=O)Nc2cccnc2)cc1S(=O)(=O)N1CCCCCC1 | 25.8* | 29.9 | -6.6% | -0.6% | 0.6% | .
S=C1c2ccccc2CN1c1ccccc1 | 59.6* | 74.9* | -6.0% | -22.7% | 0.1% | -1.6%
CCN1CCN(c2ccc(NC(=O)c3ccc([N+](=O)[O-])o3)cc2Cl)CC1 | 23.5* | -20.1 | 6.2% | 3.2% | -0.1% | -20.4%
CCOc1ccccc1NC(=O)c1sc2nc3n(c(=O)c2c1C)CCCCC3 | . | . | 2.6% | . | . | .
CC(C)(C)N1C(=O)[C@H]2[C@H]3[C@H](O)[C@H](O)C/C(=N/NC(=O)OCc4ccccc4)[C@H]3CC[C@@H]2C1=O | . | . | . | . | . | -0.3%[12.9 µM]
CC(C)n1cnc2cc(NCc3nc4ccccc4n3C)ccc21 | 72.7* | 81.8* | -27.4% | -10.0% | ? | -2.8%
CC(=O)Nc1ccc(NC(=O)c2ccc(COc3ccccc3Br)o2)cc1 | 1.6 | -3.0 | -13.1% | -7.7% | -1.3% | -2.3%
COc1ccc(-n2nc(C(=O)NCC(=O)N3CCN(C)CC3)c3ccccc3c2=O)cc1OC | -0.8 | 19.3 | 1.1% | 4.6% | 0.0% | -1.6%
O=C(CSc1nc2ccc(Cl)cc2[nH]1)c1cccs1 | 57.8* | 122.4* | -18.0% | 1.7% | 2.4% | -26.5%
COc1cccc(-c2noc(C3CCCN(C(=O)Cc4ccccc4)C3)n2)c1 (stereo unspecified) | 22.5* | 24.1 | 4.1% | -14.0% | -1.6% | -1.0%
O=C(Nc1ccccn1)C(=O)N1CCCCC1 | 21.6 | 46.9* | -2.9% | 17.8% | 5.1% | 10.3%
CCOC(=O)c1cnn(-c2ccccc2)c1-n1cccc1C(=O)C(=O)Nc1ccccc1 | 21.3* | 43.1* | 1.6% | -2.9% | -1.4% | -6.5%
COc1ccc(-n2c(=O)c(-c3ccc(Cl)cc3)nc3cnc(N4CCOCC4)nc32)cc1 | . | . | -5.6% | . | . | -10.0%
O=C(N/N=C/c1cc(Cl)ccc1O)c1ccccc1Br | 39.6* | 27.3* | 1.0% | ? | -2.0% | 12.4%
O=C(N/N=C/c1cc(Cl)ccc1O)c1cccnc1 | 13.0* | 25.2 | 2.5% | 36.8% | -2.8% | ?
CN(C)c1cccc(C(=O)OCC(=O)NCc2ccco2)c1 | 18.7* | 17.6 | 1.1% | -14.9% | 2.0% | -1.4%
O=c1c(O)c(-c2ccc(O[C@@H]3O[C@H](CO)[C@@H](O)[C@H](O)[C@H]3O)c(O)c2)oc2cc(O)cc(O)c12 | -3.0 | 8.0 | . | . | . | -15.3%
CCOc1ccc(CNC(=O)COc2cc(=O)n(C)c3ccccc23)cc1 | . | . | -0.5% | . | . | .
Cc1ccc(NC(=O)c2cc(C)n(-c3cccc(C)c3)c2C)cc1 | 76.3* | 72.5* | -4.2% | -5.9% | -8.3% | ?
FC(F)(F)c1ccnc(N2CCN(Cc3cnc(-c4ccccc4)[nH]3)CC2)c1 | 62.7* | 61.2* | -0.5% | 7.8% | 2.9% | 4.8%
Cc1nc(Nc2ccncc2)c2oc3ccccc3c2n1 | -3.7 | -20.0 | -17.9% | -5.7% | 2.5% | 1.4%
Cc1cc(C(=O)COC(=O)C2=NNC(=O)CC2)c(C)n1-c1ccccc1 | 28.5* | 37.6* | -3.2% | 8.8% | 0.2% | -8.4%
NC(=O)c1cc(S(=O)(=O)NCC2CCC(C(=O)Nc3cccc(Cl)c3)CC2)cs1 (stereo unspecified) | . | . | -1.1% | . | . | .
CC(C)C(=O)N1CCN(c2nc(-c3ccc(Cl)cc3)cs2)CC1 | -2.4 | 32.5 | -4.2% | ? | -0.6% | -19.6%
CCNc1ncc2nc(-c3ccc(F)cc3)c(=O)n(CCC#N)c2n1 | . | . | 0.6% | . | . | 4.3%
SMILES | Cycloheximide cs | Shiga toxin inh | Tb PYK inh | RE007 growth inh | LmPK inh | FBPA Giardia inh
CCc1ccc(OCC(=O)Nc2cc3oc4ccccc4c3cc2OC)c(Br)c1 | . | . | 3.4% | . | . | .
CC(=O)N1CCN(c2ccc(NC(=O)c3ccccc3)cc2)CC1 | 22.8* | 39.3* | 1.2% | 6.7% | -7.6% | 9.3%
COc1ccccc1OCCSc1nc2ccccc2n1CC(O)CO (stereo unspecified) | 12.9* | 25.1 | 2.1% | 0.9% | -7.2% | -9.3%
CC(Sc1nncs1)C(=O)Nc1ccc2c(c1)OCO2 (stereo unspecified) | 10.5* | 15.7 | -4.9% | -11.2% | -1.2% | -7.4%
C=CCn1c(O)c(/C(CC)=N/NC(=S)Nc2ccccc2)c(=O)[nH]c1=O | 35.1* | 63.4* | ? | 6.1% | 3.8% | -19.8%
CCN(CCCNC(=O)c1nn(-c2ccc(OC)cc2)c(=O)c2c1c1ccccc1n2C)c1ccccc1 | . | . | -3.7% | . | . | .
CCOc1ncnc2c1sc1nc3c(cc12)COC(C)(C)C3 | . | . | -2.0% | 12.4% | . | .
CC(=O)Nc1cccc(NC(=O)c2ccc(S(=O)(=O)NCc3ccco3)cc2)c1 | . | . | 3.0% | 9.6% | . | .
CCc1ccc2[nH]c(C(=O)Nc3ccc(Br)c(C)n3)cc2c1 | 31.7* | 136.6* | -16.4% | -10.7% | -0.6% | 2.2%
CC(C)NC(=O)c1ccccc1-c1nc(-c2ccccc2Cl)no1 | -2.2 | -2.7 | -6.5% | -1.5% | 4.3% | -0.1%
C/C=C/C1=CC2=CC(=O)C(C)(OC(=O)c3c(C)cc(O)cc3O)C(=O)C2=CO1 (stereo unspecified) | . | . | . | . | . | -12.6%
Cc1cccc(/C=C/C(=O)c2ccc(NC3=NCCCS3)cc2)c1 | 26.4* | 23.7 | -6.7% | -12.5% | -6.2% | -3.9%
COc1cccc(-c2cn3c(n2)sc2cc(C(=O)NCCCc4ccccc4)ccc23)c1 | . | . | 5.6% | . | . | .
O=C(N/N=C/c1cccnc1)c1ccc(F)cc1 | 11.3* | 37.6 | 7.6% | -7.6% | -10.9% | -1.9%
O[C@@H](CNC[C@H](O)[C@H]1CCc2cc(F)ccc2O1)[C@@H]1CCc2cc(F)ccc2O1 | . | . | 0.0% | . | . | .
N/C(=N\OC(=O)c1ccccc1F)c1ccc([N+](=O)[O-])cc1 | 30.0* | 39.4 | -6.4% | 11.8% | -3.1% | -4.4%
CCCCc1nnc(NC(=O)C2CCCO2)s1 (stereo unspecified) | 14.7* | 53.3* | -4.4% | 8.0% | -2.7% | -0.1%
O=C(Nc1nc2ccccc2s1)c1ccccc1 | 28.0* | 91.3* | -6.4% | ? | -2.5% | -5.5%
COc1ccc2c(c1)[nH]c1c(=O)n(/N=C/c3ccc(OC)c(COc4ccccn4)c3)cnc12 | 6.0 | 67.1* | -1.2% | -2.3% | 2.2% | -0.2%
CNC(=O)c1c(Br)cnn1-c1ccc(C)cc1 | 35.0* | 42.5* | -1.1% | -4.9% | -3.8% | 7.8%
CCN1CCN(Cc2c(O)ccc3oc(C)c(C(=O)Nc4cccc(C(F)(F)F)c4)c23)CC1 | . | . | 3.6% | . | . | .
COc1ccc(-c2nc(C#N)c(NCCN(C)C)o2)cc1 | . | . | -3.1% | -8.4% | . | .
Nc1ccc(OCCc2ccccc2)cc1 | 30.8* | 29.0* | -10.7% | 4.7% | -3.8% | 3.1%
O=C(O)c1cc(N/N=C/c2ccc3c(c2)OCO3)ccc1Cl | 80.1* | + | -6.8% | 5.9% | -2.2% | 4.2%
O=C(N/N=C/c1ccccc1Br)c1ccc(CSc2cccc3cccnc23)cc1 | 12.4* | 7.6 | . | -10.9%[3.69 µM] | -2.9% | 1.2%
